Most compounds without a hit are left out; they make up all but 5.8% or so of the library.
RORgamma inh = qHTS for inhibitors of ROR gamma transcriptional activity; Nuclear receptor ROR-gamma (Mus musculus), P51450; Drosophila S2 Gal4-RORgamma UAS-luciferase reporter, 20 h; Potency, µM (top dose mostly 53.6 µM), actives largely listed as inhibitors; actives 5.4% (n = 310,000); AID 2551, 2010; also: nearly all actives have a fitted effect of over 60% in size
Target sequence (P51450 whole entry, looked up, the tested form may be a part): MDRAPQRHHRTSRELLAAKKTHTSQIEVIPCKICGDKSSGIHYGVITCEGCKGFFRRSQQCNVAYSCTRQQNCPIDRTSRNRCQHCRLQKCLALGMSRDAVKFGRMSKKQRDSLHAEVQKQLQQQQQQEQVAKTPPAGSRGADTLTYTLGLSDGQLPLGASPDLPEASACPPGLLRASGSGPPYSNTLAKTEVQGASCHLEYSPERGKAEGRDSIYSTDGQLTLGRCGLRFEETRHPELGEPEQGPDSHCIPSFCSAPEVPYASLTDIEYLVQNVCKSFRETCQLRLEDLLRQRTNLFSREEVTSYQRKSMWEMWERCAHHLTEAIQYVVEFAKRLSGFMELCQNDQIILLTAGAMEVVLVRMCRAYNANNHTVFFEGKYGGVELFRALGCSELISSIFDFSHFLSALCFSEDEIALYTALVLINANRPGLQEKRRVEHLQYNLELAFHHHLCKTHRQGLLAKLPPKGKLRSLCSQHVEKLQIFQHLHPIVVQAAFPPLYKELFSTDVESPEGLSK
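Stably transfected Drosophila Schneider cells are the test system, with ROR gamma fused to Gal4 and luciferase under UAS control; luminescence is read after 20 hr of 700 uM copper sulfate induction at ambient temperature.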
uPA surface inh = qHTS for Inhibitors of Cell Surface uPA Generation; cell surface uPA generation assay, qHTS; Potency, µM (top dose mostly 38.3 µM), actives largely listed as inhibitors; actives 0.31% (n = 330,000); AID 540303, 2011; active = well fitted inhibition curve with a large enough effect; inconclusive = small, poorly fitted or top-dose-only effect; inactive = no such curve, though single readings can be large or run the other way; tested in mouse RAW 264.7 cells; also: nearly all actives have a fitted effect of over 55% in size
Gal4-VP16 FLuc = VP16 counterscreen qHTS for inhibitors of ROR gamma transcriptional activity | AID 2546, 2010 | actives 3.5% (n = 310,000) | Potency, µM (doses to about 53.6 µM), usual class: inhibitors | Drosophila S2 Gal4-VP16 UAS-luciferase, luminescence, 20 h;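 also: Gal4-VP16 expression switched on by copper sulfate through the metallothionein promoter; nearly all actives have a fitted effect of over 50% in size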
TRPV1 ag = HTS Assay for Compounds that Act as Agonists of the Vanilloid Receptor 1 | Transient receptor potential cation channel subfamily V member 1 (Homo sapiens), Q8NER1 | activation, % at 8.33 µM | TRPV1-expressing cells, Fluo-8 calcium influx, agonist mode | actives 0.19% (n = 320,000); in the data active = activation above about 80%; inconclusive = between about 30% and that limit
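Fluo-8 calcium influx in TRPV1-expressing cells, kinetic read (ex 480/em 520 nm). Compound added and read 3 min for agonist activity, followed by capsaicin at EC20 final and 2 min further read for enhancement.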
TRPV1 PAM = HTS Assay for Compounds that Act as Potentiators of the Vanilloid Receptor 1; potentiation, % at 8.33 µM; TRPV1-expressing cells, Fluo-8 calcium influx, capsaicin EC20 potentiation; Transient receptor potential cation channel subfamily V member 1 (Homo sapiens), Q8NER1; actives 0.02% (n = 320,000); in the data active = potentiation above about 80%; inconclusive = between about 30% and that limit
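Cells expressing TRPV1 were dye-loaded with Fluo-8 and read kinetically: 10 s baseline, 3 min after compound (agonist portion), then 2 min after EC20 capsaicin (allosteric enhancer portion). Calcium-bound dye fluorescence at 480/520 nm.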
Numbers stand for hits; - = inactive; ? = inconclusive; . = no result shown; [ ] = remark or other dose. Unless noted, calls follow the shape of the dose curve; as a rule, active = well fitted curve in the direction sought with a large enough effect; inconclusive = small, poorly fitted or top-dose-only effect, or another doubt; inactive = no such curve, though single readings can be large; an effect the other way counts as inactive or inconclusive.

SMILES	RORgamma inh	uPA surface inh	Gal4-VP16 FLuc	TRPV1 ag	TRPV1 PAM
Cc1cccc(NC(=O)c2nc[nH]c2C(=O)NCC(=O)OC(C)(C)C)c1	?	-	?	-	-
COc1ccc2[nH]c(C)c(CCN(Cc3cccs3)C(=S)Nc3ccccc3)c2c1	1.8µM	?	-	-	-
Cc1ccc(O)c(C(=O)CC(=O)c2ccc(C(C)(C)C)cc2)c1	5.6µM	-	5µM	-	-
Fc1ccccc1NC(=S)NCCc1ccc(Cl)cc1	8.9µM	-	?	?	-
CC(=O)c1cc(C#N)c(SCc2ccc([N+](=O)[O-])cc2)nc1C	-	-	-	-	-
Cc1ccc(C(=O)N/N=C\c2ccc[nH]2)cc1[N+](=O)[O-]	2µM	-	?	?	-
CC(C)c1cc(C(C)C)c(S(=O)(=O)Nc2cccc3cccnc23)c(C(C)C)c1	0.05µM	.	-	.	.
O=C(Nc1ccccc1OC(=O)c1ccccc1)c1ccccc1	.	11.2µM	.	.	.
CCNC(=S)/N=C(/Nc1ccc(OC)cc1)Nc1nc(C)cc(C)n1	1.8µM	-	?	-	-
COc1cc(/C=N/N=C(N)N)ccc1OCc1ccc(Cl)cc1	-	?	-[10 µM]	-	-
Cc1cc(NC(=O)CSCC(=O)N(c2cccc(Cl)c2)C(C(=O)NC2CCCCC2)c2ccc(O)c(O)c2)no1 (configuration not stated)	-	-	-	-	-
COC(=O)CCC(=O)Nc1ccc(NC(=O)CCC(=O)OC)cc1	-	-	-	-	-
O=C(Nc1ccncc1)Nc1ccccn1	-	-	-	-	-
c1ccc(-n2ncc3c(NCC4CCCO4)ncnc32)cc1 (configuration not stated)	-	-	-	-	-
CCOC(=O)c1sc(/N=C/c2ccc(O)cc2O)cc1C	-	-	-	-	-
COc1ccc(Sc2nnc(Cc3ccccc3)c3ccccc23)cc1	-	-	-	?	-
Cc1ccc(C)c(NC(=O)c2ccccc2O)c1	?	-	?	-	-
c1ccc(-c2csc(Nc3cccnc3)n2)nc1	?	.	-	-	-
Cc1ccccc1-c1ccc2ncnc(N3CCOCC3)c2c1	?	.	-	.	.
O=C(C1CC1)N(CCc1ccccc1)Cc1nc2ccccc2c(=O)[nH]1	?	-	-	-	-
S=C(Nc1ccc(Oc2ccccc2)cc1)N1CCOCC1	-	-	-	?	-
COCCCNC(=O)c1ccc2c(=O)n(C3CCCC3)c(=S)[nH]c2c1	14µM	-	?	-	-

From PubChem
